Experimental findings from PubChem BioAssay (NCATS) are described below.

Results filed as inconclusive are left out. Unmarked numbers belong to inactive results. The source made the active and inactive calls. Calls come from the whole dose curve; as a rule, active = well fitted curve in the direction sought with a large enough effect; inconclusive = small, poorly fitted or top-dose-only effect, or another doubt; inactive = no such curve, though single readings can be large; an effect the other way counts as inactive or inconclusive.

Assay [1] can be described thus: Quantitative High-Throughput drug screen in 47 multiple myeloma cell lines against the NCATS MIPE library collection: KMS12PE_JCRB cell viability assay (AID 1918972). For viability: series mostly up to about 46 µM. Note: nearly all actives have a fitted effect of over 30% in size. Note: potency is the fitted concentration of half-maximal effect. In outline:
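Luminescent ATP measurement with CellTiter-Glo gives viability, scaled between DMSO-only wells (100%) and media-only wells (0%). Cells, 500 per well, faced library compounds for 48 hours at 37C.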

Assay [2] is described as follows: Quantitative High-Throughput drug screen in 47 multiple myeloma cell lines against the NCATS MIPE library collection: KMS26_JCRB cell viability assay (AID 1918975). Note: nearly all actives have a fitted effect of over 45% in size. Note: potency is the fitted concentration of half-maximal effect. In outline: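 We plated 500 myeloma cells per well, pinned in MIPE 4.0 compounds, and incubated for 48 hours at 37C. ATP was then quantified with CellTiter-Glo, with DMSO and media-only wells defining 100% and 0%.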

Assay [3] is described as follows: Quantitative High-Throughput drug screen in 47 multiple myeloma cell lines against the NCATS MIPE library collection: MM1R_ATCC cell viability assay (AID 1918981). Note: nearly all actives have a fitted effect of over 35% in size. Note: potency is the fitted concentration of half-maximal effect. In outline: (§1)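 qHTS format: cells plated (500/well), pin-dosed with MIPE 4.0 compounds, kept 48 h at 37 °C. Readout was CellTiter-Glo luminescence, median RLU.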
Assay [4] is described as follows: Quantitative High-Throughput drug screen in 47 multiple myeloma cell lines against the NCATS MIPE library collection: LP1_DSMZ cell viability assay (AID 1918982). Note: nearly all actives have a fitted effect of over 35% in size. Note: potency is the fitted concentration of half-maximal effect. An outline of the steps:
as §1

A short description of assay [5]: Quantitative High-Throughput drug screen in 47 multiple myeloma cell lines against the NCATS MIPE library collection: KMS28PE_JCRB cell viability assay (AID 1918983). Note: nearly all actives have a fitted effect of over 35% in size. Note: potency is the fitted concentration of half-maximal effect. An outline of the steps:
as §1

Assay [6] in a line: Quantitative High-Throughput drug screen in 47 multiple myeloma cell lines against the NCATS MIPE library collection: L363_DSMZ cell viability assay (AID 1918984). Note: nearly all actives have a fitted effect of over 40% in size. Note: potency is the fitted concentration of half-maximal effect. An outline of the steps:
as §1

A short description of assay [7]: Quantitative High-Throughput drug screen in 47 multiple myeloma cell lines against the NCATS MIPE library collection: KMS34_JCRB cell viability assay (AID 1918985). Note: nearly all actives have a fitted effect of over 40% in size. Note: potency is the fitted concentration of half-maximal effect. In outline:
as §1

Assay [8] can be described thus: Quantitative High-Throughput drug screen in 47 multiple myeloma cell lines against the NCATS MIPE library collection: OPM1_PLB cell viability assay (AID 1918989). Note: nearly all actives have a fitted effect of over 40% in size. Note: potency is the fitted concentration of half-maximal effect. In outline:
as §1

A short description of assay [9]: Quantitative High-Throughput drug screen in 47 multiple myeloma cell lines against the NCATS MIPE library collection: XG6_PLB cell viability assay (AID 1919865). Note: nearly all actives have a fitted effect of over 40% in size. Note: potency is the fitted concentration of half-maximal effect. An outline of the steps: as §1
Assay [10] is described as follows: Quantitative High-Throughput drug screen in 47 multiple myeloma cell lines against the NCATS MIPE library collection: MMM1_PLB cell viability assay (AID 1918976). Note: potency is the fitted concentration of half-maximal effect; nearly all actives have a fitted effect of over 35% in size. In outline:
as §1

Assay [11] can be described thus: Quantitative High-Throughput drug screen in 47 multiple myeloma cell lines against the NCATS MIPE library collection: MM1S_ATCC cell viability assay (AID 1918980). Note: nearly all actives have a fitted effect of over 45% in size. Note: potency is the fitted concentration of half-maximal effect. In outline: as §1
Assay [12] is described as follows: Quantitative High-Throughput drug screen in 47 multiple myeloma cell lines against the NCATS MIPE library collection: OCIMY7_PLB cell viability assay (AID 1918987). Note: nearly all actives have a fitted effect of over 65% in size. Note: potency is the fitted concentration of half-maximal effect. An outline of the steps:
as §1

Assay [13] is described as follows: Quantitative High-Throughput drug screen in 47 multiple myeloma cell lines against the NCATS MIPE library collection: SKMM1_PLB cell viability assay (AID 1919863). For viability: series mostly up to about 46 µM. Note: nearly all actives have a fitted effect of over 35% in size. Note: potency is the fitted concentration of half-maximal effect. Conditions: SKMM1 myeloma viability, CellTiter-Glo ATP, 48 h; viability: active compounds read low. In outline: as §1
Assay [14] can be described thus: Quantitative High-Throughput drug screen in 47 multiple myeloma cell lines against the NCATS MIPE library collection: U266_ATCC cell viability assay (AID 1919864). Note: nearly all actives have a fitted effect of over 35% in size. Note: potency is the fitted concentration of half-maximal effect. An outline of the steps: as §1
The nature of assay [15]: Quantitative High-Throughput drug screen in 47 multiple myeloma cell lines against the NCATS MIPE library collection: OCIMY1_PLB cell viability assay (AID 1918979). An outline of the steps: as §1
Assay [16] in a line: Quantitative High-Throughput drug screen in 47 multiple myeloma cell lines against the NCATS MIPE library collection: NCIH929_DSMZ cell viability assay (AID 1918978). Note: nearly all actives have a fitted effect of over 35% in size. Note: potency is the fitted concentration of half-maximal effect. An outline of the steps: as §1
A short description of assay [17]: Quantitative High-Throughput drug screen in 47 multiple myeloma cell lines against the NCATS MIPE library collection: OCIMY5_PLB cell viability assay (AID 1918988). Note: potency is the fitted concentration of half-maximal effect; nearly all actives have a fitted effect of over 65% in size. In outline: as §1
Assay [18] in a line: Quantitative High-Throughput drug screen in 47 multiple myeloma cell lines against the NCATS MIPE library collection: MOLP8_DSMZ cell viability assay (AID 1918977). Note: nearly all actives have a fitted effect of over 45% in size. Note: potency is the fitted concentration of half-maximal effect. In outline: as §1

On to `NS(=O)(=O)c1cc(C(=O)O)c(NCc2ccco2)cc1Cl`, for which the Potency result in assay [1], in [3], in assay [4], in [5], in [6] and in assay [7] was “inactive” throughout. Besides, the Potency result in [8] and in [9] was “inactive” throughout. The Potency in assay [2] was 0.209 µM (active).

The term viability denotes a read-out of living cells in per cent, often relative to untreated cells. Regarding `N[C@@H](Cc1cc(I)c(Oc2cc(I)c(O)c(I)c2)c(I)c1)C(=O)O`, the Potency result in assay [1], in assay [11], in [3], in [5], in assay [6] and in [12] was “inactive” throughout. Also, the Potency entry in assay [8], in [14] and in assay [9] was “inactive” in each case. For the same compound, the Potency in [10] was 2.96 µM (active). Further, in assay [13], the viability was 121%.

Turning to `CC(C)c1nc(CN(C)C(=O)N[C@H](C(=O)N[C@@H](Cc2ccccc2)C[C@H](O)[C@H](Cc2ccccc2)NC(=O)OCc2cncs2)C(C)C)cs1`, the Potency result in [1], in assay [6], in assay [8] and in assay [9] was “inactive” in each case. The Potency in assay [4] is 16.6 µM (active); in assay [7] it was 16.6 µM (active); in assay [12] it was 20.9 µM (active).

For the compound `Cc1ccc(C(=O)c2cc(O)c(O)c([N+](=O)[O-])c2)cc1`, the Potency was 18.7 µM (active) in assay [1], 20.9 µM (active) in [11], 16.6 µM (active) in assay [6] and 23.5 µM (active) in assay [9]. Moreover, the Potency result in assay [15], in assay [4], in assay [5] and in assay [7] was “inactive” in each case.

Regarding `COC(=O)N[C@H](C(=O)N[C@@H](Cc1ccccc1)[C@@H](O)CN(Cc1ccc(-c2ccccn2)cc1)NC(=O)[C@@H](NC(=O)OC)C(C)(C)C)C(C)(C)C`, the Potency result in [1], in [16], in assay [15], in [11], in [6] and in assay [8] was “inactive” throughout. The Potency entry in assay [14] and in assay [9] was “inactive” in each case. The results for the Potency in assay [10] and in [7] were 6.62 µM (active) and 20.9 µM (active), respectively.

`O=C1NC(=O)C(c2ccccc2[N+](=O)[O-])=C1Nc1ccc(O)c(Cl)c1`: the Potency in [1] is 10.5 µM (active); in assay [9], 6.62 µM (active). Further, the Potency entry in [15], in [4], in [6], in [8] and in [14] was “inactive” each time. Moreover, in assay [13], the viability was 110%.

Take `CC1(C)CCC(C)(C)c2cc(NC(=O)c3ccc(C(=O)O)cc3)ccc21`: the Potency in assay [1] was 20.9 µM (active); in [16], 14.8 µM (active); in assay [11], 16.6 µM (active); in [3], 13.2 µM (active); in assay [17], 1.66 µM (active); in assay [13], 14.8 µM (active). Besides, the Potency in assay [9] is 5.26 µM (active). The Potency result in assay [15] and in assay [14] was “inactive” each time.

Regarding `CC1Cc2ccccc2N1NC(=O)c1ccc(Cl)c(S(N)(=O)=O)c1` (stereo not drawn), the Potency entry in [1], in [18], in assay [16], in [15], in assay [3] and in assay [4] was “inactive” throughout. The Potency entry in assay [7], in assay [8] and in [9] was “inactive” in each case. Further, the Potency in [11] was 16.6 µM (active); in assay [14], 6.62 µM (active).

Consider `O=C(O)CCNC(=O)c1ccc(N=Nc2ccc(O)c(C(=O)O)c2)cc1`, for which the Potency entry in assay [1], in assay [16], in [3], in assay [4], in assay [5] and in assay [7] was “inactive” in each case. For the same compound, the Potency entry in assay [8] and in [9] was “inactive” in each case. Besides, the results for the Potency in [11] and in assay [14] were 8.33 µM (active) and 13.2 µM (active), respectively.

As for `CCCCN(CCCC)CCC(O)c1cc2c(Cl)cc(Cl)cc2c2cc(C(F)(F)F)ccc12` (stereo not drawn), the Potency entry in [1], in assay [2], in [15], in assay [11], in assay [6] and in assay [14] was “inactive” in each case. Further, the Potency in [5] was 23.5 µM (active); in [8] it was 18.7 µM (active); in assay [9], 26.4 µM (active).

Consider `Cc1nc2n(c(=O)c1CCN1CCC(c3noc4cc(F)ccc34)CC1)CCCC2`, for which the Potency entry in assay [1], in assay [18], in assay [15], in assay [11], in assay [3] and in assay [4] was “inactive” in each case. Moreover, the Potency result in [5], in assay [7] and in assay [9] was “inactive” throughout. Moreover, in [13], the viability was 134%.

As to `CC(C)c1ccc2c(c1)c(SC(C)(C)C)c(CC(C)(C)C(=O)O)n2Cc1ccc(Cl)cc1`, the Potency entry in assay [1] and in assay [8] was “inactive” each time. Further, the Potency is 2.64 µM (active) in [10], 7.43 µM (active) in assay [11], 14.8 µM (active) in [12] and 20.9 µM (active) in assay [14].

As for `CCOC(=O)C(C)Oc1cccc2c(=O)n(CC(=O)Nc3ccc4c(c3)OCCO4)ccc12` (stereo not drawn), the Potency entry in assay [1], in assay [16], in [15], in assay [7], in [12] and in assay [9] was “inactive” in each case. In addition, the Potency in assay [6] is 9.35 µM (active).

As to `N=C(N)c1ccc2cc(OC(=O)c3ccc(N=C(N)N)cc3)ccc2c1`, the Potency entry in [1], in [11], in assay [3], in assay [4] and in assay [9] was “inactive” throughout. Also, the Potency in assay [10] is 0.935 µM (active); in assay [7], 6.62 µM (active); in assay [17], 18.7 µM (active); in [13] it was 8.33 µM (active).

As for `O=C(NOCC1CC1)c1ccc(F)c(F)c1Nc1ccc(I)cc1Cl`, the Potency was 14.8 µM (active) in assay [1]; 14.8 µM (active) in assay [18]; 23.5 µM (active) in assay [11]; 18.7 µM (active) in assay [6]; 23.5 µM (active) in [7]; 18.7 µM (active) in assay [8]. For the same compound, the Potency in [13] is 20.9 µM (active); in [14] it was 23.5 µM (active); in [9], 6.62 µM (active).
